Several values for one entry are separate records, joined by “and”; a condition that tells them apart may be missing. Equal entries are not always repeated. Hit rate of the full screen: of about 5,500 compounds, about 2,000 (36%) were called active. About 18% were inconclusive and are not listed. Cut-off read from the data, not from the text of the source: active = normalized growth mostly below about 0.91 (no sharp cut-off); inconclusive = no clear call, values can overlap the other calls; inactive = mostly above about 0.92. The list shows a part of the results.
Experiment: chemical genetic growth profiling, strain panel (AID 1159580);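 note: tested at 20 µM; growth read once vehicle control cultures reached saturation at 30 °C; 1 = growth at the plate median or of vehicle wells; lower values mean less growth of the strain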
Conditions: S. cerevisiae deletion strains, growth OD

Measured: normalized growth

O=C1CCC(N2C(=O)c3ccccc3C2=O)C(=O)N1 (stereo unspecified)
inactive: locus YAL013W, strain DEP1, active compounds read low 1.02 and 0.99 | locus YAL021C, strain ccr4, active compounds read low 0.999 | locus YAL026C, strain drs2, active compounds read low 1.01 | locus YAL030W, strain snc1, active compounds read low 1.01 | locus YAL040C, strain CLN3, active compounds read low 1.01 | locus YBL061C, strain skt5, active compounds read low 1.02 | locus YBR009C, strain hhf1, active compounds read low 1.03 | locus YBR021W, strain FUR4, active compounds read low 0.995 | locus YBR023C, strain chs3, active compounds read low 1.03 | locus YBR171W, strain sec66, active compounds read low 1.02 | locus YBR229C, strain ROT2, active compounds read low 1.01 | locus YBR231C, strain swc5, active compounds read low 1.01 | locus YBR279W, strain paf1, active compounds read low 1.03 | locus YCL011C, strain gbp2, active compounds read low 1.03 | locus YCL016C, strain dcc1, active compounds read low 1.03 | locus YCL029C, strain bik1, active compounds read low 0.989 | locus YCL061C, strain MRC1 (second series), active compounds read low 1 | locus YCL061C, strain MRC1, active compounds read low 1.01 | locus YCL069W, strain vba3, active compounds read low 1.02 | locus YCR088W, strain abp1, active compounds read low 1.01 | locus YDL005C, strain med2, active compounds read low 1.01 | locus YDL035C, strain GPR1, active compounds read low 1.02 | locus YDL040C, strain nat1, active compounds read low 1.02 | locus YDL074C, strain BRE1, active compounds read low 1.01 | locus YDL101C, strain DUN1, active compounds read low 1.02 | locus YDL134C, strain PPH21, active compounds read low 1.01 | locus YDL185W, strain tfp1, active compounds read low 0.99 | locus YDL192W, strain arf1, active compounds read low 0.992 | locus YDR001C, strain nth1, active compounds read low 1.02 | locus YDR069C, strain doa4, active compounds read low 1.02 | locus YDR101C, strain arx1, active compounds read low 0.971 | locus YDR137W, strain rgp1, active compounds read low 1.01 | locus YDR150W, strain NUM1, active compounds read low 1.01 | locus YDR159W, strain sac3, active compounds read low 0.974 | locus YDR162C, strain NBP2, active compounds read low 1.04 | locus YDR195W, strain ref2 0.977 | locus YDR297W, strain sur2, active compounds read low 1.01 | locus YDR318W, strain mcm21, active compounds read low 0.977 | locus YDR334W, strain swr1, active compounds read low 1.02 | locus YDR335W, strain msn5, active compounds read low 1.02 | locus YDR363W, strain ESC2, active compounds read low 1 | locus YDR388W, active compounds read low 0.991 | locus YDR392W, strain spt3, active compounds read low 0.958 | locus YDR502C, strain sam2, active compounds read low 0.981 | locus YEL003W, strain gim4, active compounds read low 1.02 | locus YEL037C, strain rad23, active compounds read low 1.02 | locus YEL061C, strain CIN8 (second series), active compounds read low 1.02 | locus YEL061C, strain CIN8, active compounds read low 1.01 | locus YER002W, strain NOP16, active compounds read low 1.01 | locus YER015W, strain faa2, active compounds read low 1.02 | locus YER016W, strain bim1, active compounds read low 1 | locus YER110C, active compounds read low 0.99 | locus YER111C, strain swi4, active compounds read low 1.02 | locus YER155C, strain BEM2 (second series), active compounds read low 0.998 | locus YER155C, strain BEM2, active compounds read low 1 | locus YER167W, strain BCK2, active compounds read low 1.01 | locus YFR010W, strain ubp6, active compounds read low 1.02 | locus YGL078C, strain dbp3, active compounds read low 0.997 | locus YGL086W, strain mad1, active compounds read low 0.985 | locus YGL167C, strain pmr1, active compounds read low 1.02 | locus YGL173C, strain kem1, active compounds read low 1.01 | locus YGL227W, strain vid30, active compounds read low 1.02 | locus YGL240W, strain doc1, active compounds read low 0.986 | locus YGL248W, strain PDE1, active compounds read low 1.01 | locus YGL253W, strain hxk2, active compounds read low 1.01 | locus YGR078C, strain PAC10, active compounds read low 1.02 | locus YGR135W, strain pre9, active compounds read low 0.988 | locus YGR229C, strain SMI1, active compounds read low 1.04 | locus YGR252W, strain gcn5, active compounds read low 0.969 | locus YHR013C, strain ard1, active compounds read low 1.04 | locus YHR027C, strain rpn1, active compounds read low 1.01 | locus YHR030C, strain SLT2, active compounds read low 1 and 0.974 | locus YHR079C, strain IRE1 (second series), active compounds read low 0.981 | locus YHR079C, strain IRE1, active compounds read low 0.971 | locus YHR094C, strain hxt1, active compounds read low 0.994 | locus YHR129C, strain ARP1, active compounds read low 1 | locus YHR142W, strain chs7, active compounds read low 1.04 | locus YHR200W, strain rpn10, active compounds read low 0.986 | locus YIL066C, strain RNR3, active compounds read low 1.01 | locus YIL073C, strain SPO22, active compounds read low 1.01 | locus YIL125W, strain kgd1, active compounds read low 0.997 | locus YIR030C, strain dcg1, active compounds read low 0.994 | locus YJL092W, strain hpr5, active compounds read low 1.02 | locus YJL095W, strain BCK1 (second series), active compounds read low 1.02 | locus YJL095W, strain BCK1, active compounds read low 1.01 and 0.98 | locus YJL115W, strain asf1, active compounds read low 1.01 | locus YJL129C, strain trk1, active compounds read low 1.03 | locus YJL134W, strain LCB3, active compounds read low 1.01 | locus YJL154C, strain vps35, active compounds read low 1.01 | locus YJL164C, strain tpk1, active compounds read low 1.03 | locus YJL166W, strain qcr8, active compounds read low 1.03 | locus YJL168C, strain set2, active compounds read low 0.991 | locus YJL187C, strain SWE1 (second series), active compounds read low 1.01 | locus YJL187C, strain SWE1, active compounds read low 1.01 | locus YJR043C, strain POL32, active compounds read low 0.979 | locus YJR066W, strain TOR1, active compounds read low 0.951

From PubChem BioAssay AID1159580 (chemical genetic matrix, 2015)
